In the library only some 4.1% were active in any assay of this set; here they are far more common.
hcDAF12 agonist – H. contortus DAF-12 nuclear receptor activators, primary screen, cell-based, luminescence, HEK293, lit1-tk-luc reporter; 1.4% of 370,000 active; HEK293 hcDAF-12 lit1-tk-luc reporter; 0% DMSO, 100% Δ7-dafachronic acid; activation, % at 6.8 µM; AID 652067, 2013;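 active = activation above the mean of all tested compounds plus 3 SD, cut at about 5.5% in these data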
hgDAF12 agonist – H. glycines DAF-12 receptor agonists, primary screen, cell-based, luminescence, HEK293, GAL4 fusion, UAS-luciferase | 1.8% of 370,000 active | AID 687014, 2013 | HEK293 GAL4-hgDAF12 UAS-luciferase reporter, agonist luminescence; normalized to butyrate control | activation, % at 6.8 µM;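 active = activation above a cutoff set at the mean of all screened compounds plus 3 SD, cut at about 10% in these data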
DAX1 inh-1 – DAX1 (NR0B1) inhibitors, primary screen, cell-based, HEK293, Gal4-DAX1, luciferase luminescence; Nuclear receptor subfamily 0 group B member 1 (Homo sapiens), P51843; HEK293 Gal4-DAX1 luciferase reporter; inhibition, % at 6.75 µM; 0.99% of 340,000 active;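 active = inhibition above the mean over all tested compounds plus 3 SD, cut at about 4.2% in these data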;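 note: inhibition shows as a rise in luminescence from relieved DAX1 repression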
ssDAF12 agonist – S. stercoralis DAF-12 nuclear receptor activators, primary screen, cell-based, luminescence, HEK293, GRIP1 co-expression, lit1-tk-luc; Nuclear hormone receptor DAF-12 (Strongyloides stercoralis); HEK293 ssDAF-12/GRIP1 lit1-tk-luc reporter; % of 3 µM dafachronic acid response; activation, % at 6.8 µM; 1% of 370,000 active;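 active = activation above the mean over all tested compounds plus 3 SD, cut at about 0.9% in these data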
DAX1 inh-2 – DAX1 (NR0B1) inhibitors on StAR promoter, primary screen, cell-based, luminescence, SF-1 (NR5A1), full-length DAX-1. HEK293T StAR-luciferase reporter, SF-1/DAX-1 repression relief. inhibition, % at 6.8 µM. 1.1% of 370,000 active;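 active = inhibition above the mean over all tested compounds plus 3 SD, cut at about 3.6% in these data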;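 note: higher inhibition means more luminescence from relief of DAX-1 repression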
LXR ag – LXR agonists, Gal4 luciferase reporter, confirmation, counter-screen for hcDAF-12 agonist project, cell-based, luminescence, HEK293, H. contortus campaign | shares compounds with hcDAF12 agonist | HEK293 Gal4-LXR tk-luc reporter, 24 h; normalized: DMSO 0%, positive control 100% | activation, % at 6.8 µM | 3,400 tested, under 10 active;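 active = mean percent activation of the reporter above a cutoff set as the average over tested compounds plus their standard deviation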
Target sequence (P55055 whole entry, looked up, the tested form may be a part): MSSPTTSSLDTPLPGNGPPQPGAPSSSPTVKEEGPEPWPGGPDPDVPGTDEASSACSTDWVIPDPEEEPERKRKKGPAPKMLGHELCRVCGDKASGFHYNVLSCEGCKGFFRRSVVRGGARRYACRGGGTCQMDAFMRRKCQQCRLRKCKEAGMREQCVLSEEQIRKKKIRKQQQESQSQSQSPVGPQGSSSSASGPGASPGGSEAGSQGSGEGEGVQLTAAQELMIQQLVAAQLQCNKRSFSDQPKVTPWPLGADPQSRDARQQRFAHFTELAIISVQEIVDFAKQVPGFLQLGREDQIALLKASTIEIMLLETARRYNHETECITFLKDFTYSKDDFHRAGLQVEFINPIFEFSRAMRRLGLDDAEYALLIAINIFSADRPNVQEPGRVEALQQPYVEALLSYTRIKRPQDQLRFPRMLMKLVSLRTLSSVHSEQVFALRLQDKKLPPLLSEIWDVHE
hcDAF12 conf – H. contortus DAF-12 receptor agonists, confirmation, cell-based, luminescence, HEK293, lit1-tk-luc, triplicate. shares compounds with hcDAF12 agonist. HEK293 hcDAF-12 lit1-tk-luc reporter; % of Δ7-dafachronic acid response. activation, % at 6.8 µM. 61% of 3,400 active;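 active = mean activation across triplicate tests above the threshold derived from the earlier primary screen, cut at about 5.5% in these data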
hgDAF12 conf – H. glycines DAF-12 receptor agonists, confirmation, cell-based, luminescence, HEK293, GAL4-LBD fusion; shares compounds with hgDAF12 agonist; HEK293 GAL4-hgDAF12 luciferase reporter, agonist mode; percent of butyrate response; activation, % at 6.8 µM; 80% of 3,300 active; AID 743050, 2013;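 active = mean activation over triplicate wells above the hit cutoff derived from the earlier primary screen, cut at about 11% in these data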
LXR ag 2 – LXR agonists, Gal4 luciferase reporter, confirmation, counter-screen for hgDAF-12 agonist project, cell-based, luminescence, HEK293, H. glycines campaign | shares compounds with hgDAF12 agonist | 24 h | activation, % at 6.8 µM | 3,300 tested, under 10 active;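 active = mean activation of the triplicate above a set limit carried over from the primary screen, none filed active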
Numbers stand for hits; . = inactive; / = no result given.

SMILES	hcDAF12 agonist	hgDAF12 agonist	DAX1 inh-1	ssDAF12 agonist	DAX1 inh-2	LXR ag	hcDAF12 conf	hgDAF12 conf	LXR ag 2
Cc1cc(OCC(=O)OCC(=O)NC2CCCCCC2)ccc1Cl	.	.	.	.	.	/	/	/	/
O=C(CSc1nnc2ccccn12)N1CCc2ccccc21	7.3	13	.	.	.	.	5.7	/	/
O=C(NC1CCCCCC1)c1cc2ccccc2oc1=O	7.5	13	.	0.9	4.0	.	.	16	.
Cc1cccc(Nc2nc(-c3ccc(F)c(C)c3)cs2)n1	9.0	14	5.4	1.2	.	.	7.7	17	.
Cc1cccc(/C=C(\C(=O)C(=O)O)c2ccc3ccccc3n2)c1	11	21	.	1.8	.	.	8.1	14	.
Cc1cccc(-n2ncc3c(N4CCC(C)CC4)ncnc32)c1	6.6	24	.	.	7.6	.	6.2	13	.
Cc1cc(NC(=O)C2Oc3ccccc3OC2C)no1 (stereo unspecified)	7.0	.	.	.	.	.	.	/	/
CCCCCCCCN1C(=O)[C@@H](CC(=O)NCc2ccc(OC)c(OC)c2)C[C@@]2(C(=O)OC)C1=C[C@H](C1CCCC1)O[C@@H]2C	.	.	/	.	.	/	/	/	/
Nc1c(C(=O)N2CCOCC2)sc2nc3c(cc12)CCCC3	6.9	14	.	.	.	.	7.1	.	.
CN(C)C(=S)c1ccc(N(C)C)cc1	.	.	.	.	.	/	/	/	/
CCOC(=O)c1sc(NC(=O)c2cc(-c3cccc(O)c3)on2)c(C(=O)OCC)c1C	.	.	.	.	.	/	/	/	/
O=C(/C=C/c1ccccc1Cl)Nc1ccccc1	16	20	/	2.6	.	.	16	25	.
COc1ccc(-c2csc(-n3cccn3)n2)cc1	7.0	14	.	.	.	.	.	18	.
C[C@H](CO)N1C[C@H](C)[C@H](CN(C)C(=O)Nc2ccnc(N3CCOCC3)c2)OCc2cnnn2CCCC1=O	.	.	.	.	.	/	/	/	/
COc1ccc(OCC(=O)N/N=C\c2ccco2)cc1	.	.	.	.	.	/	/	/	/
COC(=O)[C@@]12CCCCC=C1N(CCc1ccc(Cl)cc1)C(=O)[C@H]2CC(=O)NCC1CCCCC1	.	.	/	.	.	/	/	/	/
CCCCNC(=O)C1C(c2ccc(OC)cc2)=Nc2ccccc2N1C(=O)c1cccnc1 (stereo unspecified)	.	.	/	.	.	/	/	/	/
CN(Cc1ccc(C(C)(C)C)cc1)C(=O)Cc1ccc(S(=O)(=O)N2CCOCC2)s1	.	.	.	.	.	/	/	/	/
O=C(c1cccc(S(=O)(=O)N2CCOCC2)c1)N1CCN(c2ccccc2)CC1	.	.	.	.	.	/	/	/	/
Nc1ccc(OCc2ccccc2)cc1	.	.	.	.	.	/	/	/	/
Nc1c(C(=O)NCC(O)c2ccccc2)cnn1-c1ccccc1 (stereo unspecified)	6.6	18	/	.	.	.	6.2	14	.
CCOC(=O)N1CCN(C(=O)C[C@H]2C[C@@]3(C(=O)OC)C(=C[C@H](C(C)C)O[C@@H]3C3CC3)N(Cc3ccccc3)C2=O)CC1	.	.	/	.	.	/	/	/	/
Cc1cn2nc(N)c3ccccc3c2n1	.	.	.	.	.	/	/	/	/
Oc1ccc(N=Nc2ccc3ccccc3c2)cc1	7.1	16	.	.	.	.	.	20	.
CCCCNCc1nc2ccccc2c(=O)[nH]1	.	.	.	.	.	/	/	/	/
SMILES	hcDAF12 agonist	hgDAF12 agonist	DAX1 inh-1	ssDAF12 agonist	DAX1 inh-2	LXR ag	hcDAF12 conf	hgDAF12 conf	LXR ag 2
CCOC(=O)c1sc(=NC(=O)c2ccco2)n(C)c1C	9.0	14	.	.	.	.	11	14	.
CCOc1ncccc1C(=O)Nc1nc(SC)ns1	6.9	14	.	.	.	.	6.1	11	.
Cc1ccc(-c2nc3nc4ccccc4nc3n2Cc2ccco2)cc1	11	16	.	1.4	5.1	.	8.8	14	.
O=C(CSc1cn(Cc2ccccc2)c2ccccc12)Nc1nccs1	9.7	24	.	1.1	8.9	.	8.9	18	.
N#Cc1ccc(C(=O)N2CCC3CC2c2cc(N4CCCCC4)ccc23)cc1 (stereo unspecified)	.	.	.	.	.	/	/	/	/
c1ccc(Nc2nc(-c3ccccc3)ns2)cc1	16	22	.	2.0	.	.	9.5	29	.
CC(C)[C@H]1COCCS(=O)(=O)N1Cc1ccccc1-c1ccc(F)cc1	.	.	.	.	.	/	/	/	/
O=C(Nc1ccccc1)c1cnc2ccccc2n1	7.5	11	.	1.1	.	.	7.4	/	/
Cc1ccc(CN2CCN(Cc3c[nH]c4ccccc34)CC2CCO)o1 (stereo unspecified)	.	.	.	.	.	/	/	/	/
Cc1cc(OC(C)CCN2CCC(C(O)(c3ccccc3)c3ccccc3)CC2)ccc1Br (stereo unspecified)	6.8	.	/	.	.	.	.	/	/
CCCCNS(=O)(=O)CC1NCc2ccccc21 (stereo unspecified)	.	.	/	.	.	/	/	/	/
Clc1ccc(C=NNc2ccccn2)c(Cl)c1	.	.	.	.	.	/	/	/	/
NC(=O)c1ncn([C@@H]2O[C@H](C(=O)N3CCCN(Cc4ccccc4F)CC3)[C@@H](O)[C@H]2O)n1	.	.	/	.	.	/	/	/	/
Cc1ccnc(N/C=C/C(=O)c2ccc(Br)cc2)c1	9.0	18	.	.	.	.	7.2	21	.
Cc1ccc2nc(-c3ccccn3)oc2c1	12	14	.	2.8	.	.	15	24	.
O=C(O)c1cc(Cl)c2ccccc2c1O	6.9	.	.	.	.	.	.	/	/

From PubChem BioAssay
